A selection: hits, their analogues and other compounds. The true share with any hit is near 8.2%.
KB-3-1 cytotox = qHTS assay for MDR1-selective chemotherapeutics: Primary screen using the parental adenocarcinoma cell KB-3-1; KB-3-1 viability, CellTiter-Glo ATP luminescence, 72 h; 1.4% of 400,000 active; Potency, µM (titrated, usually from 46.1 µM), hits mostly cytotoxic; further: on the % scale 0 is the no-effect control and ±100 the full control effect; nearly all actives have a fitted effect of over 60% in size
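Parental KB-3-1 viability, qHTS format: 72 h compound exposure, 37 °C; CellTiter-Glo; media-only wells and DMSO plates as controls; concentration-effect fits on corrected data.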
MCF10A rereplic = A quantitative high throughput screen for small molecules that induce DNA re-replication in MCF 10a normal breast cells; MCF 10A DNA re-replication, Hoechst nuclear intensity, 48 h; 2.9% of 350,000 active; Potency, µM (titrated, usually from 46.1 µM), inactives show at the highest dose activity, positive = re-replication, usual class: activators; AID 624296, 2012; further: % of control where 0% means no effect; nearly all actives have a fitted effect of over 50% in size
ELG1 repair inh = qHTS screen for small molecules that inhibit ELG1-dependent DNA repair in human embryonic kidney (HEK293T) cells expressing luciferase-tagged ELG1 | HEK293T ELG1-luciferase reporter, luminescence, 16 h; DNA damage induced by 5-fluorouridine | Potency, µM (series often up to 46.1 µM), inactives show at the highest dose activity change, negative = inhibition, hits mostly inhibitors | 2.3% of 330,000 active; further: on the % scale 0 is the no-effect control and ±100 the full control effect; nearly all actives have a fitted effect of over 55% in size
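Luminescence from the luciferase reporter, measured 30 min after ONE-Glo reagent at room temperature, was the read-out. Beforehand, 2,000 cells per well were exposed for 16 hr at 37 °C to 5-fluorouridine together with compound or vehicle.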
SW480 rereplic = A quantitative high throughput screen for small molecules that induce DNA re-replication in SW480 colon adenocarcinoma cells; SW480 DNA re-replication, Hoechst DNA content imaging, 48 h; Potency, µM (doses to about 46.1 µM), for inactives: at the top dose re-replication activation, actives largely listed as activators; 1.8% of 340,000 active; further: % of control where 0% means no effect; nearly all actives have a fitted effect of over 55% in size
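Per well, 250 cells were exposed to pinned compound for 48 hr. Nuclear DNA was visualised with Hoechst (40 min, 37 C) and total object intensity recorded by fluorescence scanning.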
KB-V1 cytotox = qHTS assay for MDR1-selective chemotherapeutics: Primary screen using the drug-selected MDR subline cells KB-V1; KB-V1 MDR cells viability, CellTiter-Glo, 72 h; Potency, µM (highest dose often 46.1 µM), usual class: cytotoxic; 3.4% of 400,000 active; AID 1347076, 2019; further: on the % scale 0 is the no-effect control and ±100 the full control effect; nearly all actives have a fitted effect of over 60% in size
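Drug-selected KB-V1 cells, grown in DMEM lacking phenol red with 10% FBS, receive compound titrations; after three days at 37 degrees C, surviving cell ATP is quantified by CellTiter-Glo luminescence and responses normalized and curve-fitted.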
* hit, by the source's call; i = inactive; ? = inconclusive; . = not tested or not shown. The call rests on the fitted dose curve; in most records, active means well fitted curve in the direction sought with a large enough effect; inconclusive means small, poorly fitted or top-dose-only effect, or another doubt; inactive means no such curve, though single readings can be large; an effect the other way counts as inactive or inconclusive. Potency means the concentration at half of the fitted maximal effect.

SMILES | KB-3-1 cytotox | MCF10A rereplic | ELG1 repair inh | SW480 rereplic | KB-V1 cytotox
CCOc1ccccc1NC(=O)N1CCc2c(sc3c2CCCC3)C1c1ccccc1 (stereo unspecified) | i | . | . | . | i
Cc1ccccc1C(=O)Nc1ccccc1C(=O)NCc1ccccc1 | i | ? | ? | -3% | 21µM*
Oc1cccc(-c2ccc3nccn3c2)c1 | i | . | . | . | i
CCCCOc1ccc(Nc2cc(Cl)ccc2C(=O)O)cn1 | i | 16µM* | 4% | 7% | i
CC1(c2ccc3c(c2)OCO3)NC(=O)N(CC(=O)Nc2ccccc2[N+](=O)[O-])C1=O (stereo unspecified) | i | -1% | -2% | -2% | 15µM*
Cc1cc2nc(-c3ccc(SCC(=O)N4CCc5ccccc54)nc3)[nH]c2cc1C | i | 13% | ? | 2% | i
O=C(CSc1ccc(Cl)cc1)N1CCN(c2ncc(C(F)(F)F)cc2Cl)CC1 | i | ? | -22% | 20% | 15µM*
CCCn1nc(NC(=O)COC)c2cc3cc(C)ccc3nc21 | i | 2% | 28% | 0% | i
CCn1c(-c2cc(-c3ccccc3OC)nc3ccccc23)n[nH]c1=S | i | ? | 16µM* | ? | ?
CC(C)[Si]1(C(C)C)OCC2OC(n3cnc4c(N)ncnc43)C(N)C2O[Si](C(C)C)(C(C)C)O1 (stereo unspecified) | i | 13µM* | . | ? | i
O=C(Cn1cc(S(=O)(=O)N2CCN(c3ccccc3F)CC2)c2ccccc2c1=O)Nc1ccc(F)cc1Cl | i | . | . | . | i
O=C(NNC(=O)c1ccc(F)cc1)c1ccncc1 | i | -2% | -2% | -6% | i
COC(=O)C1=CN(C2CCCCC2)C=C(C(=O)OC)C1c1ccc2c(c1)OCO2 | i | 13µM* | 7% | 7.3µM* | i
CN(C)CCNC(=O)COc1ccc(C23CC4CC(CC(C4)C2)C3)cc1 | ? | 16µM* | 10% | ? | i
COc1ccc(NC(=O)Cc2ccc(Cl)c(Cl)c2)cn1 | i | 0% | 8% | 3% | i
COc1cccc(C(C)=C2SC(=S)NC2=O)c1 | i | 5% | . | -3% | 21µM*
Cc1ccc(C(C)C)c(OCCSc2nc3ccccc3n2CC(O)CO)c1 (stereo unspecified) | i | . | . | . | i
c1ccc(-c2nc(N3CCNCC3)nc3ccccc23)cc1 | i | 0.71µM* | ? | 23µM* | ?
Cc1cc(C)nc(N/N=C2/CCCC/C2=C\c2ccccc2)n1 | i | 2% | 2.3µM* | ? | ?
O=S(=O)(c1ccc(F)cc1)N1CCCC(c2nc(-c3ccc(F)cc3)no2)C1 (stereo unspecified) | i | ? | ? | -2% | i
COc1cc(C2c3cc4c(cc3OC(Nc3ccc(C(=O)O)cc3)C2C)OCO4)cc(OC)c1OC (stereo unspecified) | 0.18µM* | 1.3µM* | . | 0.65µM* | i
COc1ccc(CCn2c(C)cc(C(=O)CN3C(=O)C(=O)N(Cc4ccco4)C3=O)c2C)cc1 | 5.8µM* | 12% | -23% | 143% | i
CCn1ccc(C(=O)Nc2ccsc2C(=O)OC)n1 | i | 3% | ? | 1% | i
COCCCNc1nc2c(c(=O)n(C)c(=O)n2C)n1Cc1cccc(OC)c1 | ? | 4% | 15µM* | -1% | ?
COc1ccc(OC)c(/C=C/c2ccc3ccccc3[n+]2C)c1 | ? | . | . | . | i
SMILES | KB-3-1 cytotox | MCF10A rereplic | ELG1 repair inh | SW480 rereplic | KB-V1 cytotox
CS(=O)(=O)c1ccc(/C=C2\C=Cc3ccccc32)cc1 | i | . | . | . | i
COc1ccc(CCNC(=O)c2ccc(Cl)c(S(=O)(=O)N3CCCCCC3)c2)cc1 | ? | 5% | ? | -5% | ?
Cc1cccc2sc(N(CCCN(C)C)C(=O)CCc3ccccc3)nc12 | ? | ? | 11% | ? | 16µM*
O=C(Cn1ccc2cc(S(=O)(=O)N3CCCCCC3)ccc21)NCCc1ccc(Cl)cc1 | i | . | . | . | i
Clc1ccc(CN2CCC(c3nc4ccc(Cl)cc4[nH]3)CC2)cc1 | ? | ? | ? | ? | 21µM*
CCOC(=O)C1=C(C)N=c2s/c(=C/c3ccccc3)c(=O)n2C1c1ccc(OC)c(OC)c1 (stereo unspecified) | i | 2% | 12% | -1% | ?
COc1cccc(C(=O)Nc2cc(NC(=O)c3cccs3)ccc2C)c1OC | ? | -1% | 16µM* | -17% | ?
O=C(NC(=S)N1CCN(c2ccc([N+](=O)[O-])cc2)CC1)c1ccccc1F | i | 10% | -16% | -2% | 21µM*
Cc1cnc(-c2nc3ccccc3n2C(C(=O)Nc2c(C)cccc2C)C2CC2)cn1 (stereo unspecified) | i | . | . | . | i
COc1ccc(CCNC(=O)CSc2nnc(-c3ccc(C)cc3)c(-c3ccc(C)cc3)n2)cc1OC | i | . | . | . | i
CCOC(=O)C1CCN(C(=O)c2ccc(Cl)c(S(=O)(=O)N3CCCC3)c2)CC1 | i | 11% | ? | 1% | ?
O=c1c2ccc(Cl)cc2nc2n1CC/C2=C\c1cccc(O)c1 | ? | ? | -3% | ? | ?
COC(=O)c1ccccc1NC(=O)CN1C(=O)C2CCCN2c2ncc(Cl)cc21 (stereo unspecified) | . | . | -4% | . | .
FC(F)Oc1ccc(-n2cc(-c3ccccc3)[n+]3c2CCCCC3)cc1 | 23µM* | -2% | 16µM* | -11% | i
CCc1ccc(Nc2n[n+](-c3ccccc3)c(-c3ccc(OCc4ccccc4)cc3)s2)cc1 | ? | -16% | 13µM* | 3% | i
C=CCn1cccc(/C=C/C(=O)c2ccc(C(C)(C)C)cc2)c1=S | i | 13µM* | ? | ? | ?
Cc1noc(C)c1-c1ccc(C(=O)NCc2cccc(Cl)c2)c2occc12 | i | . | . | . | i
O=C(NC(O)C(=O)c1ccccc1)c1ccccn1 (stereo unspecified) | ? | 29% | 6% | 6% | i

Screening data as filed in PubChem.
